An excerpt weighted towards active compounds, which were near 2.9% of everything screened.
MEKK2 WT-MEK5: raises or lowers MEK5 binding to wildtype human MEKK2 PB1 domain | Q9Y2U5 | binding response (% of control), % at 10 µM | AID 1531 | bead flow cytometry, Alexa488-MEK5 binding to MEKK2 WT; actives lie on both sides | 290,000 tested, 1.1% active; in the data active = binding response below about 67% or above about 130%
MEKK2mut PB1 HTS: signal of MEK5 binding to mutant human MEKK2 PB1 domain. bead flow cytometry, Alexa488-MEK5 binding to MEKK2 mutant. percent response, % at 10 µM. 290,000 tested, 0.35% active; in the data active = percent response above about 24%, passing the limit was not always enough
MEKK3 PB1 HTS: MEKK3-MEK5 PB1 interaction, increase or decrease; Q99759; bead-based flow cytometry, Alexa488-MEK5 binding to MEKK3; actives lie on both sides; 0 = blocked by unlabeled MEK5, 100 = vehicle; binding response (% of control), % at 10 µM; 290,000 tested, 1.4% active; AID 1529;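 active = binding response more than 3 SD above or below the average of its plate-row segment, actives on both sides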;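 also: Alexa488 bead fluorescence after subtracting the streptavidin-only scavenger bead signal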
ABCB6 inh MLPCN: human ABCB6 transporter inhibition. 360,000 tested, 0.19% active. fluorescence ratio to DMSO, % at 10 µM. K562-ABCB6 porphyrin accumulation, flow cytometry, 1 h; hits give low values;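 active = fluorescence ratio to DMSO below 75%, the collection mean minus 3 SD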;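 also: signal is porphyrin accumulated inside mitochondria; 100% equals median channel fluorescence of DMSO control wells; lower ratio means ABCB6 inhibition with less porphyrin fluorescence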
CRFR2-BP antag: blocks CRF-induced signaling of the CRF-BP/CRF-R2 complex | 350,000 tested, 0.59% active | HEK293 CRF-R2/CRF-BP, CRF-induced calcium fluorescence | inhibition, % at 11.8 µM | AID 588475;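 active = inhibition of the ligand-induced calcium signal above about 50% at the single tested concentration, limit read from the data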
CRFR2-BP ag: agonists of human CRF-binding protein/CRF-R2 receptor complex; HEK293 CRF-R2/CRF-BP, calcium dye fluorescence (FLIPR); percent of saturating CRF peptide response; activation, % at 13.2 µM; 350,000 tested, 0.46% active;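 active = activation of at least 50%, plus an integration ratio under a set limit after plate pattern correction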;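 also: plate controls were neutral control wells without compound for no effect and CRF at EC100 for full effect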
MEKK2wt confirm: raises or lowers MEK5 binding to wildtype human MEKK2, retest. shares compounds with MEKK3 PB1 HTS. bead flow cytometry, Alexa488-MEK5 binding to MEKK2 WT; actives lie on both sides. binding response (% of control), % at 10 µM. 5,900 tested, 2.4% active. AID 1892; in the data active = binding response below about 16% or above about 210%; inactive = in between
MEKK2mut confirm: signal of MEK5 binding to mutant human MEKK2, retest; bead flow cytometry, Alexa488-MEK5 binding to MEKK2 mutant; 5,900 tested, 2% active; shares compounds with MEKK3 PB1 HTS; percent response, % at 10 µM; AID 1893; in the data active = percent response mostly above about 71%, no sharp cut-off; inactive = mostly below about 38%;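 also: higher means compound restores mutant binding toward wildtype level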
MEKK3-MEK5 inh: confirmation of inhibitors of MEK5 binding to human MEKK3; shares compounds with MEKK3 PB1 HTS; bead flow cytometry, Alexa488-MEK5 binding to MEKK3; hits give low values; binding response (% of control), % at 10 µM; 5,900 tested, 1.8% active; AID 1894;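 active = binding response below 72% of control, or above a set upper limit, though filed actives all read lower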;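 also: 100% = DMSO only wells and 0% = binding blocked by excess unlabeled MEK5; lower values mean stronger disruption of MEK5 binding to MEKK3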
The depositor's hits bear a star; x = no result shown; [ ] = dose if it differs, or a comment.

SMILES	MEKK2 WT-MEK5	MEKK2mut PB1 HTS	MEKK3 PB1 HTS	ABCB6 inh MLPCN	CRFR2-BP antag	CRFR2-BP ag	MEKK2wt confirm	MEKK2mut confirm	MEKK3-MEK5 inh
Nc1ncnc2c1ncn2[C@@H]1O[C@H](C(=O)NS(=O)(=O)c2cccs2)[C@@H](O)[C@H]1O	x	x	x	101	x	x	x	x	x
O=C(N/N=C/c1cccnc1)c1cc(-c2cccs2)nc2ccccc12	101	1	104	103	-19	-1	x	x	x
COc1ccc(P(=O)(COc2ccc([N+](=O)[O-])cc2)c2ccc(OC)cc2)cc1	101	-1	66*[inhibitor]	102	-6	3	94	-3	94
Cn1c(=O)c2c(SCCN3CCOCC3)nc(C3CCCC3)nc2n(C)c1=O	74	-4	58*[inhibitor]	93	2	0	104	-2	99
CC(=O)NS(=O)(=O)c1ccc(NC(=O)/C=C/c2cn(-c3ccccc3)nc2-c2ccccc2)cc1	91	-6	96	101	10	-2	x	x	x
O=C(COC(=O)c1c[nH]c2ccccc12)Nc1cccc(F)c1	x	x	x	99	1	1	x	x	x
Cc1cc(=O)nc2c3ccccc3n(C(C)C(=O)NCCC(C)C)n12 (stereo not drawn)	103	5	99	100	11	-5	x	x	x
CCCCn1cc(SCC(=O)O)c2ccccc21	-1.0*[inhibitor]	-21	-1.0*[inhibitor]	106	1	1	101	0	102
CCC(=O)NC(=S)NNC(=O)c1ccc(OC)cc1	102	4	103	100	32	-4	x	x	x
O=C1C(Cl)=C(NCc2ccco2)C(=O)c2ccccc21	x	x	x	94	6	-3	x	x	x
O=C(CSc1ccc(-c2ccco2)nn1)Nc1ccccc1F	107	6	103	94	0	-2	x	x	x
CCOC(=O)N1CCN(S(=O)(=O)c2ccc(OCC(=O)OC)cc2)CC1	103	0	99	98	-12	4	x	x	x
Cc1cc(Cl)ccc1NC(=S)NCC(C)C	111	0	138*	96	43	-2	103	8	103
CC(C)CCN(C(=S)Nc1cccc(F)c1)C(C)c1cccs1 (stereo not drawn)	59	-13	46*[inhibitor]	93	-16	1	104	-5	103
O=C(NNS(=O)(=O)c1ccc2ccccc2c1)c1cccs1	103	0	144*	101	-9	6	99	-1	101
Cc1ccc(C)c(N2CCN(c3cnn(-c4nc5ccccc5s4)c(=O)c3Cl)CC2)c1	107	1	143*	89	2	3	109	12	108
CCN(CC)c1ccc(C=C(c2nnnn2-c2ccc(C)cc2)c2nnnn2-c2ccc(C)cc2)cc1	102	1	131*	120	-18	23	95	2	104
O=C(Nc1ccnn1C1CCN(C/C=C/c2ccccc2)CC1)C1CCCC1	124	12	106	100	-10	-1	x	x	x
C=CCOc1ccc(/C=N/N2C(=O)C(CC(=O)Nc3ccc(F)cc3F)SC2=NC)cc1 (stereo not drawn)	101	0	128*	94	-16	9	102	0	106
Cc1ccc2nc(Cl)c3cc(C(=O)NCCCN4CCCC4)sc3c2c1	162*	3	109	100	23	2	174	46	114
O=C(O)CC1SC(=Nc2cccc(C(F)(F)F)c2)NC1=O (stereo not drawn)	133	15	124*	91	-8	0	91	-7	82
